Compound activity deposited in PubChem BioAssay by several laboratories.
Hits are enriched below; roughly 1.2% of the tested compounds scored in any of these assays.
CR mimetic SO = caloric restriction mimetics inhibiting age-related superoxide in yeast; superoxide response (% of plate mean), % at 10 µM; S. cerevisiae aged cells, superoxide DHE fluorescence; stronger effect = lower value; actives 0.18% (n = 330,000);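 active means superoxide response under a set limit, about three screen SD below normal, cut at about 65% in these data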;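 further: yeast aged for seven days with compound at 30 °C before DHE staining; 100% = average MFI of all compound-treated wells on the plate with controls excluded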
VLA-4 inh = inhibition in a human VLA-4 binding assay. VLA-4 expressing cells, ligand binding flow cytometry. actives 0.2% (n = 330,000). inhibition, % (about 7 µM as worked out from the volumes in the protocol). AID 2557; in the data active means inhibition above about 50%
Platelet DG rel = platelet dense granule release activity. human platelet-rich plasma, SFLLRN dense granule ATP release, luminescence. inhibition, %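 (compounds screened at 7.5 µM in platelet-rich plasma)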. actives 0.22% (n = 300,000). AID 1663;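 active means mean replicate score, as percent of positive control, at or above 50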
ABCB6 inh 2 = human ABCB6 transporter inhibition; Q9NP58; K562-ABCB6 porphyrin accumulation, flow cytometry, 1 h; stronger effect = lower value; fluorescence ratio to DMSO, % at 10 µM; actives 0.19% (n = 360,000); AID 602162;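 active means fluorescence ratio to DMSO below 75%, the collection mean minus 3 SD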;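 further: signal is porphyrin accumulated inside mitochondria; 100% equals median channel fluorescence of DMSO control wells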
Target sequence (Q9NP58 whole entry, looked up): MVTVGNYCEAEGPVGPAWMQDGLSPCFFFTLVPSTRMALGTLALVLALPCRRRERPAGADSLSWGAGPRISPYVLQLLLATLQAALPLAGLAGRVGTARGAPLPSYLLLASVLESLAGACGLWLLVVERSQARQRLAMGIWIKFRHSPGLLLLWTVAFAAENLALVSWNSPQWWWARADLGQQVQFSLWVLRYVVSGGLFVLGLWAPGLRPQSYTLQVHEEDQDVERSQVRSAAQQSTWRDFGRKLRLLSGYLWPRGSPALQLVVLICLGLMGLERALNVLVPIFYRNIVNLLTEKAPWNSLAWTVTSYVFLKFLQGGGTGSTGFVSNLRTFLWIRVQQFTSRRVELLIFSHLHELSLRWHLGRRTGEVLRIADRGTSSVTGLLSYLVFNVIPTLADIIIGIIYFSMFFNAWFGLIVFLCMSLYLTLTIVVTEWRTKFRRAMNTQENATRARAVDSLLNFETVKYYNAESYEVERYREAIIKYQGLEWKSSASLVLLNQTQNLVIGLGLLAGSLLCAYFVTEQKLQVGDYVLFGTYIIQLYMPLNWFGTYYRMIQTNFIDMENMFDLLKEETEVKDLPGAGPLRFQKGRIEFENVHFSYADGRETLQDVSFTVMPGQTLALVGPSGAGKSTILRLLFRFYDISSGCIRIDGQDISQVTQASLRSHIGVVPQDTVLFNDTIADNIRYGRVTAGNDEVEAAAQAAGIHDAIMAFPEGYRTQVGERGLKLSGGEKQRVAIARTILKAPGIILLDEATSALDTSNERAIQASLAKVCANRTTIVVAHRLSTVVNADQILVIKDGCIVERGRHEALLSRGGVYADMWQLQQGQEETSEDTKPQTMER
SKN-1 inh = C. elegans SKN-1 inhibition | C. elegans VP596 Pgst-4::GFP/RFP ratio, acrylamide-induced, 24 h | AID 624304 | inhibition, % at 21.8 µM | actives 0.49% (n = 360,000);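 active means interference check ratio from 0.5 to 1.5 plus GFP to RFP signal ratio inhibition reaching or exceeding a fixed threshold, cut at about 30% in these data, passing the limit was not always enough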
ABCB6 inh CP1 = human ABCB6 transporter inhibition. K562-ABCB6 porphyrin accumulation, flow cytometry, 1 h; stronger effect = lower value. shares compounds with ABCB6 inh 2. ratio response (% of DMSO), % at 10 µM. 700 tested, under 10 active;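 active means repeat-averaged ratio response below 75% of DMSO, the collection mean minus 3 SD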;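 further: median porphyrin fluorescence at 575 nm with 488 nm excitation from mitochondria; lower ratio means less porphyrin signal so ABCB6 inhibition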
Active calls of the source: *; nt = not tested or not shown.

SMILES	CR mimetic SO	VLA-4 inh	Platelet DG rel	ABCB6 inh 2	SKN-1 inh	ABCB6 inh CP1
CCc1ccc(N2CCN(C(=O)c3ccc(OC)c(OC)c3)CC2)cc1	86	-5	11	104	-2	nt
Cc1ccccc1S(=O)(=O)NC(=O)C1(C)CCN1C(=O)C1(c2ccccc2)CC1 (stereo unspecified)	nt	nt	nt	102	8	101
COc1ccc(NC(=O)Cc2ccc(Cl)cc2)cc1NC(=O)c1ccco1	103	-6	-1	60*	12	96
OC(COc1ccc(Br)cc1)Cn1ccnc1 (stereo unspecified)	104	-7	-2	74*	5	99
O=C(COC(=O)CSc1ccc2ccccc2c1)NCc1ccc2c(c1)OCO2	113	11	2	65*	-9	98
CCOC(=O)c1c(NC(=O)CCN2C(=O)c3ccccc3C2=O)sc(C(=O)OC(C)C)c1C	100	8	4	70*	5	99
CCCn1c(N)cc(=O)n(CCC)c1=O	96	21	1	97	9	nt
CC1CCN(c2ccc3nnc(CCC(=O)N4CCCCC4)n3n2)CC1	82	12	9	98	4	100
O=C(Oc1ccc(/C=N/n2cnnc2)cc1)c1cccc([N+](=O)[O-])c1	106	-1	7	73*	3	99
COc1ccc(S(=O)(=O)N(Cc2nc3ccccc3c(=O)[nH]2)C2CCCC2)cc1	97	2	-3	68*	9	101
CCOC(=O)C(C)NC(=O)CCc1nnc2ccc(N3CCC(C)CC3)nn12 (stereo unspecified)	104	7	4	72*	-14	99
COC(=O)COc1cccc(NC(=O)c2ccccc2)c1	93	20	-1	74*	16	100
CS(=O)(=O)c1ccc2nc(NC(=O)c3ccco3)sc2c1	97	18	11	98	-8	nt
CCOC(=O)N1CCN(C(=O)c2cnn3c(C)c(Cc4ccc(C)cc4)c(C)nc23)CC1	99	-10	-1	111	3	99
Cc1ccc(S(=O)(=O)N2[C@H](CC(=O)Oc3ccccc3)OC[C@@H]2C(C)C)cc1	nt	nt	nt	nt	0	nt
